The record followed here is PubChem BioAssay (NCI).

About 83,000 compounds went through this panel and 20% of them were active in at least one assay; those are over-represented in the sample as a whole.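 Negative percent growth values reflect cell death: -40 means 40% of the cells present at the start died, and -100 means all died.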 Activity calls are given as the source filed them.

For this test, the system named is HCT-116 colon. The experiment in a line: NCI-60 one-dose screen, 48 h (100 = growth as untreated, 0 = no growth, -100 = all killed). The following applies: 10 µM unless noted. The protocol:
Growth inhibition of the HCT-116 human tumor cell line is measured as a screen for anti-cancer activity. Cells are grown in 96 well plates and exposed to the test compound for 48 hours. Compounds are tested at a single concentration, which is 10^-5 M for most compounds. The reported endpoint is percent growth (GI% or GIPRCNT), where numbers from 0 - 100% represent growth inhibition, and numbers from -100% - 0 represent cell death. For example, a value of 40 represents 60% growth inhibition. A value of 0 means no net growth occurred over the course of the experiment. A value of -40 indicates 40% of cells at the beginning of the experiment died by the end of the experiment. A value of -100 means all cells are dead at the end of the experiment.
NCI-60 Human Tumor Cell Lines Screen was performed using the standard one-dose NCI protocol, which is described in more detail at https://dtp.cancer.gov/discovery_development/nci-60/default.htm.
Compounds with GIPRCNT values below 10 were considered active. Activity score was based on GIPRCNT using the following formula: […]
Score is 0 for GIPRCNT values of 100 or above, 50 for GIPRCNT values of 0, and 100 for GIPRCNT values of -100.
With `CC1CCCCN1S(=O)(=O)c1ccc(CN=C=S)cc1` (stereo not given), the growth was 9.92% (active). As for `CC1(C)N=C(N)N=C(N)N1c1cccc(/C=C/C=C/c2cccc([N+](=O)[O-])c2)c1`, the figure is 24.7% (inactive); as for `Fc1c[c-]c(-c2ccccn2)c(F)c1.Fc1c[c-]c(-c2ccccn2)c(F)c1.[Cl][Pt+].[Cl][Pt+].c1ccc([PH+](C[PH+](c2ccccc2)c2ccccc2)c2ccccc2)cc1`, 8.2% (active). As for `CC1(C)N=C(N)N=C(N)N1c1cccc(OCCOc2cccc([N+](=O)[O-])c2)c1`, the figure is 10.9% (inactive). In the case of `COc1cc2oc(-c3ccc(O)cc3)cc(=O)c2c(O)c1I`, the growth was 104% (inactive). As for `O=c1c2c(=NCCN3CCCC3)cc3c(=O)n(CCCN4CCOCC4)c(=O)c4ccc(c(O)n1CCCN1CCOCC1)c2c4-3`, the figure is 0.411% (active). As for `CCCCC1COc2cccc3c(SCC(=O)N(C)c4cccc5ccccc45)cc[n+]1c23` (stereo not given), the figure is 82.5% (inactive); as for `O=c1c2cc(F)ccc2oc2c(NCCNCCO)nc3ccccc3c12`, 17.2% (inactive); as for `Cc1nc2cc(Nc3nc(Cl)nc(Nc4ccc(F)cc4)n3)ccc2n1Cc1ccccc1`, 3.88% (active). On to `O=C(C[Si](CC(=O)c1cccc(C(F)(F)F)c1)CC(=O)c1cccc(C(F)(F)F)c1)c1cccc(C(F)(F)F)c1`, for which the growth is 23.5% (inactive). The same measure for `COc1ccc(OC2=C(C#N)C(=N)N3c4ccccc4Sc4ccccc4C3N2)cc1` (stereo not given): 103% (inactive).

In the case of `COc1cccc(OC)c1OC(=O)c1ccccc1`, the growth is 103% (inactive). As for `CCN1CCN(c2nc3ccccc3c3c(=O)c4cc(F)ccc4sc23)CC1`, the figure is 54.8% (inactive). As for `O=C1CC(c2ccsc2)c2snc(-c3ccc(Cl)cc3)c2N1` (stereo not given), the figure is 21.5% (inactive). The same measure for `CCCCCCCC/C=C\CCCCCCCCOc1cccc(CC(=O)NCC[N+]2(C)CCCCC2)c1`: 71.5% (inactive); for `COc1cc(C2C3=C(COC3=O)N(CCO)c3cc4c(cc32)OCO4)cc(OC)c1O` (stereo not given): 16.7% (inactive); for `CN1CCN(CCCn2c3c(sc4ncccc43)c(=O)n3nnc(-c4ccccc4)c23)CC1`: -92.6% (active).

With `COc1c(Cl)ccc2c(-c3nc4cc(Cl)c(F)cc4s3)cc(=O)oc12`, the growth was 88.4% (inactive). The same measure for `COc1ccc(/C=N\N2CCOCC2)cc1OC1CCCC1`: 87.9% (inactive).

For the compound `Cc1ccc(N=c2nc3sc4c(C)ccc(C)c4n3c(N)c2C#N)cc1`, the growth is 94.4% (inactive). As for `CCCCOC(=O)C1OC(Oc2ccc3c(C)cc(=O)oc3c2)[C@@H](OC(C)=O)C(OC(C)=O)C1OC(C)=O` (stereo not given in full), the figure is 88.1% (inactive); as for `COc1cc2nc(SCc3cc(OC)c(OC)c(OC)c3)n(-c3ccccc3OC)c(=O)c2cc1OC`, 88% (inactive). As for `CCOC(=O)c1cc2c(n(C)c1=O)-c1cnn(-c3ccc(OC)cc3)c1CC2`, the figure is 108% (inactive). As for `Cc1nc(NC(=O)COc2cccc(/C=C3\COc4ccccc4C3=O)c2)sc1C`, the figure is -88.4% (active); as for `O=C1C(Cl)=C(NCCCN2CCOCC2)C(=O)c2ccccc21`, 97.5% (inactive). For `COC(=O)c1c2c(c(C)[n+]([O-])c1C)C(=O)C=C(NCc1ccc(F)cc1)C2=O`, the growth was 0.358% (active). With `CCOC(=O)C1=C(C)N2C(=NC3=C(CCCC/C3=C\c3ccccc3)C2c2ccccc2)S1` (stereo not given), the growth was 96.3% (inactive). As for `Cn1c2ccccc2c2nn(Cc3ccccc3)c(=O)nc21`, the growth was 109% (inactive).

With `Cc1ccc2c(N/N=C\c3ccco3)cc(C)nc2n1`, the growth is 21.5% (inactive). The same measure for `COc1ccc(/C=C2\Oc3cc(C)c(Cl)cc3C2=O)cc1OC`: 84.6% (inactive); for `CCCN(CCC)c1ccc(/C=C/c2ccc3cc(OCC)ccc3n2)cc1`: 70.4% (inactive); for `Cn1c(=O)c(S(=O)(=O)c2ccccc2)cc2ccc3c(cnn3-c3ccc(Cl)cc3)c21`: 63.5% (inactive). For `O=C(COc1ccc(/C=C2\CSc3ccccc3C2=O)cc1)c1ccc(Cl)cc1`, the growth was 94.1% (inactive). `Cc1nn(-c2ccccc2)c2nc3nc4c(c(N)c3c(-c3ccc(Cl)cc3)c12)CCC4`: the growth is 58.2% (inactive).

On to `COc1cc(-c2nc(SC(C)C)nc(Nc3cccc(C)c3)c2C#N)cc(OC)c1OC`, for which the growth was 115% (inactive).

On to `Cc1nn2c(-c3nc4ccc(Cl)cc4[nH]3)c(-c3ccc(F)cc3)nc2s1`, for which the growth is 86.3% (inactive). The same measure for `COC(=O)[C@H]1CCCN1C(=O)[C@H]1CCCN1C(=O)[C@@H](Cc1c[nH]c2ccccc12)NC(=S)Nc1cc(C(F)(F)F)cc(C(F)(F)F)c1`: 39.5% (inactive); for `c1ccc(-c2n(Cc3ccc4ccccc4c3)c3ccccc3[n+]2Cc2ccc3ccccc3c2)cc1`: -85.4% (active). The same measure for `O=C(N/N=C/c1ccc(OC(F)F)c(OC2CCCC2)c1)c1cnn2c1NC(c1ccccc1)C2` (stereo not given): 67.4% (inactive). On to `O=C(O)CCN1CCN(c2cccc(Cl)c2)CC1`, for which the growth was 102% (inactive).
